# About 83,000 compounds went through this panel and 20% of them were active in at least one assay; those are over-represented in the sample as a whole.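 Cell lines were cultured in 96-well plates, exposed to a single compound concentration, and assessed for percent growth 48 hours later.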 Calls of active or inactive are those of the source.
# Tested on: TK-10 renal
# Test: NCI-60 one-dose screen, 48 h (100 = growth as untreated, 0 = no growth, -100 = all killed)
# Details: 10 µM unless noted
# Experimental: Growth inhibition of the TK-10 human tumor cell line is measured as a screen for anti-cancer activity. Cells are grown in 96 well plates and exposed to the test compound for 48 hours. Compounds are tested at a single concentration, which is 10^-5 M for most compounds. The reported endpoint is percent growth (GI% or GIPRCNT), where numbers from 0 - 100% represent growth inhibition, and numbers from -100% - 0 represent cell death. For example, a value of 40 represents 60% growth inhibition. A value of 0 means no net growth occurred over the course of the experiment. A value of -40 indicates 40% of cells at the beginning of the experiment died by the end of the experiment. A value of -100 means all cells are dead at the end of the experiment.
# NCI-60 Human Tumor Cell Lines Screen was performed using the standard one-dose NCI protocol, which is described in more detail at https://dtp.cancer.gov/discovery_development/nci-60/default.htm.
# Compounds with GIPRCNT values below 10 were considered active. Activity score was based on GIPRCNT using the following formula: […]
# Score is 0 for GIPRCNT values of 100 or above, 50 for GIPRCNT values of 0, and 100 for GIPRCNT values of -100.
row,SMILES,growth
1,CC[C@]12CC(C(=O)OC)=C3Nc4ccccc4[C@@]34CCN(C14)[C@@H]1c3cc4c(cc3O[C@@H]1[C@H]2O)NC1=C(C(=O)OC)C[C@@]2(CC)C3N(CC[C@@]143)C[C@H]1O[C@H]12 (stereo not given in full),6.66% (active)
2,Cc1cc(C)cc(NC2=C(Cl)C(=O)c3nc(C)ccc3C2=O)c1,128% (inactive)
3,Cc1ccsc1[C@H]1c2[nH]c3ccccc3c2C[C@H]2C(=O)N(CCCCCCC(=O)NO)CC(=O)N12,84% (inactive)
4,CCN(CC)c1ccc(/C=N/NC(=O)c2ccc(NS(C)(=O)=O)cc2)c(O)c1,47.9% (inactive)
5,CN1CCN(Cc2ccc(/C=N/Nc3ccnc4cc(Cl)ccc34)cc2)CC1,162% (inactive)
6,CN1CCN(c2ccc(Nc3nc(NCCCNS(=O)(=O)c4ccc(C(F)(F)F)cc4)c4sccc4n3)cc2)CC1,-34.4% (active)
7,O=C(CN1CCN(c2cc(=O)[nH]c3ccc(F)cc23)CC1)N(c1ccccc1)c1ccccc1,98.7% (inactive)
8,COc1ccc2c(c1)c(-c1nnc(N)nc1-c1c[nH]c3ccc(F)cc13)cn2C,90% (inactive)
9,O=C(CSc1nnc(-c2cccs2)n1-c1ccccc1)Nc1ccccc1,105% (inactive)
10,CC[C@]12C=CCN3CC[C@@]4(c5ccc(OC)cc5N(C)[C@H]4[C@@](O)(C(=O)OC)[C@@H]1OC(=O)CCN1CCc4ccccc4C1)[C@@H]32,98.8% (inactive)
11,CN1CCN(c2ccc(Nc3nc(NCCCNS(=O)(=O)c4ccccc4)c4sccc4n3)cc2)CC1,145% (inactive)
12,NC(N)=NS(=O)(=O)c1ccc(N=Nc2c(N)nn(-c3ccc([N+](=O)[O-])cc3[N+](=O)[O-])c2N)cc1,120% (inactive)
13,C=C(C)[C@@H]1CC[C@]2(COCCCNCCCN)CC[C@]3(C)[C@H](CC[C@@H]4[C@@]5(C)CC[C@H](O)C(C)(C)[C@@H]5CC[C@]43C)[C@@H]12,-85.5% (active)
14,CCCCc1nc2c(N)nc3ccccc3c2n1Cc1ccc(OC)cc1,68.3% (inactive)
15,CC1(C)C=Cc2cc(/C(N)=N/C(N)=N/c3nc4ccccc4s3)ccc2O1,113% (inactive)
16,CC1(C)CC[C@]2(C(=O)NCCCCCCN(CCCN)CCCN)CC[C@]3(C)C(=CC[C@@H]4[C@@]5(C)CC[C@H](O)C(C)(C)[C@@H]5CC[C@]43C)[C@@H]2C1,106% (inactive)
17,CCCc1cc2cc(-n3nc(CC)c4c3CC(C)(C)CC4=O)cc(NC3CCC(O)CC3)c2c(=O)[nH]1 (stereo not given),0.71% (active)
18,CN1CCC[C@]2(C)[C@H]3CC[C@@H]4[C@@H]5[C@H]6OC[C@@]5(CCC6(C)C)CC[C@@]4(C)[C@]3(C)CC[C@H]2C1(C)C,108% (inactive)
19,C#Cc1nc(C(=O)NCCCCCCC(=O)NO)cs1,-14.2% (active)
20,N#Cc1c(-c2ccc(F)cc2)cc(-c2c[nH]c3ccccc23)nc1-c1c[nH]c2ccccc12,128% (inactive)

row,SMILES,growth
1,CCCC/C(=C\c1ccc(O)c(O)c1)C(=O)NC(Cc1ccccc1)C(=O)C(=O)NCCc1ccc(OC)cc1 (stereo not given),107% (inactive)
2,Cc1ccc(S(=O)(=O)NCCCNc2nccc(-c3[nH]c(-c4ccccc4)nc3-c3ccc(F)c(O)c3)n2)cc1,134% (inactive)
3,Clc1ccc(CSc2nnc(-c3ccc(Cl)cc3)n2-c2ccccc2)cc1,93.3% (inactive)
4,CC(C)(C)Nc1nc2c(OCCc3ccccc3)cccn2c1-c1ccc([N+](=O)[O-])cc1,66.5% (inactive)
5,N#Cc1c(-c2cccs2)cc(-c2cnccn2)nc1SCC(=O)N/N=C/c1ccncc1,128% (inactive)
6,Clc1ccc2c(N/N=C/c3c[nH]c4ccccc34)ccnc2c1,-91.9% (active)
7,O=C(CCCCCCN1CC(=O)N2[C@@H](c3ccccc3Br)c3[nH]c4ccccc4c3C[C@H]2C1=O)NO,28.7% (inactive)
8,CCCCCCN1C=C/C(=C\C(=O)n2ccc3ccccc32)c2ccccc21,114% (inactive)
9,CC1=C(C)C(=O)C(Nc2cccc(C)c2)=C(Br)C1=O,152% (inactive)
10,COc1ccc(C(=NNS(=O)(=O)c2ccc(C)cc2)c2ccccc2)cc1OC,96.6% (inactive)
11,COc1ccc(C2CC(c3cccc(OCCCCOc4cccc(C5=NN(C(C)=O)C(c6ccc(OC)cc6)C5)c4)c3)=NN2C(C)=O)cc1 (stereo not given),78.9% (inactive)
12,CN1CCN(CC#CCn2c3c(c4ccccc42)C[C@]2(C)[C@H]4CC=C5[C@@H]6CC(C)(C)CC[C@]6(C(=O)N6CCOCC6)CC[C@@]5(C)[C@]4(C)CC[C@H]2C3(C)C)CC1,135% (inactive)
13,O=C1Nc2ccccc2/C1=N\c1nnc(-c2ccccc2)o1,224% (inactive)
14,CCCCSC1=C(Cl)CN(c2ccccc2)C1=O,134% (inactive)
15,CN1CCN(Cc2ccc(NC(=O)c3cncc(C#Cc4cnc5ccc(NCCO)nn45)c3)cc2C(F)(F)F)CC1,-16.3% (active)
16,CC(C)(C)c1cc(NC(=O)Nc2ccc(-c3cn4c5c(sc4n3)CCc3cn(CCCN4CCCCC4)cc3-5)cc2)no1,-89.3% (active)
17,Cc1ccc(C(=O)Nc2ccc(CNCCN3CCNCC3)c(C(F)(F)F)c2)cc1C#Cc1cnc2cccnn12,129% (inactive)
18,O=C(CSc1nnc(-c2cccs2)n1-c1ccccc1)Nc1ccccc1F,110% (inactive)
19,Cc1ccccc1NC(=O)Nc1nc2ccc([N+](=O)[O-])cc2s1,12.2% (inactive)
20,O=C(/C=C/c1ccc(F)cc1)Nc1cccc2cccnc12,147% (inactive)
